# Assay outcomes: PubChem, National Center for Advancing Translational Sciences (NCATS)
# Hits are enriched below; roughly 12% of the tested compounds scored in any of these assays.
# HP1b binding inh = inhibitors of HP1-beta chromodomain binding to methylated histone tails; 0.56% of 390,000 active; AlphaScreen HP1-beta / biotin-H3K9me3 peptide binding; Potency, µM (top dose mostly 114 µM), inactives show at the top dose activity change, negative = inhibition, usual class: inhibitors; P83916; further: nearly all actives have a fitted effect of over 70% in size
# Target sequence (P83916 whole entry, looked up): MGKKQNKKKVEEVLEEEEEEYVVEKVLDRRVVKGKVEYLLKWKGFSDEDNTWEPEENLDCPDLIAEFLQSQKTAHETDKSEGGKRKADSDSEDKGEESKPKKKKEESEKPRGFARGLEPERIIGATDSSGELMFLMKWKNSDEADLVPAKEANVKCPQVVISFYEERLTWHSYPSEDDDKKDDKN
#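 Compound inhibition of the preformed complex between 50 nM HP1-beta and 50 nM biotinylated H3K9me3 peptide was read by AlphaScreen. Buffer was PBS pH 7.4 with 0.01% Tween-20. Incubations ran 30 min at room temperature, with 10 ug/mL donor/acceptor beads.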
# L3MBTL1 block = blocks human L3MBTL1 | Q9Y468 | AlphaScreen L3MBTL1–H3K9me1 peptide binding | Potency, µM (series often up to 57.1 µM), without a hit: at the highest dose activity, negative = inhibition, actives largely listed as inhibitors | 0.66% of 230,000 active; further: on the % scale 0 is the no-effect control and ±100 the full control effect; nearly all actives have a fitted effect of over 60% in size
#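 Displacement of a biotinylated histone H3(1-15) peptide monomethylated at Lys9 (75 nM) from L3MBTL1 (50 nM) was measured by AlphaScreen after a 30 min room-temperature compound incubation; cefsulodin titration served as intraplate control.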
# Sfp inh = inhibitors of Bacillus subtilis Sfp phosphopantetheinyl transferase; Biochemical Sfp PPTase activity, qHTS; Q9F4F7; 3.5% of 310,000 active; Potency, µM, inactives show largest response in the series, negative = inhibition, actives largely listed as inhibitors; AID 1490;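 further: the enzyme is Sfp with the accession as filed and its product quenches rhodamine fluorescence; 0% = enzyme reaction without inhibitor and -100% = no enzyme wells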
#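 Sfp 15 nM + cpd, 15 min RT; start w/ rhodamine-CoA 5 uM, BHQ-2-YbbR 12.5 uM (final); 50 mM Hepes pH 7.6, 10 mM MgCl2, 0.01% NP-40, 0.01% BSA; read 525/598 nm at 0 and 30 min.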
# G9a inh = G9a (human) methyltransferase inhibition. 8.8% of 350,000 active. AID 504332. G9a H3K9 monomethylation, AlphaScreen, 2 h. Potency, µM (doses to about 102 µM), for the others: at the highest dose activity, negative = inhibition, hits mostly inhibitors; further: on the % scale 0 is the no-effect control and ±100 the full control effect; nearly all actives have a fitted effect of over 75% in size
# Target sequence (Q96KQ7 913-1193 limits assumed): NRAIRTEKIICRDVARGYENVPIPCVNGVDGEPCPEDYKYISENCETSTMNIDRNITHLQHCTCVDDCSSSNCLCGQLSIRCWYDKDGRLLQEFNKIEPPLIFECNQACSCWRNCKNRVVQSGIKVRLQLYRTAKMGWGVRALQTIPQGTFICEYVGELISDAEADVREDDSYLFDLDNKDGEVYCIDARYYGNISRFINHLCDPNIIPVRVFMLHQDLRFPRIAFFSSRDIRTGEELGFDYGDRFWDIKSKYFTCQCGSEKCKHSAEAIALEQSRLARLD
#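 G9a (20 nM) preincubated 15 min RT with compounds, then 500 nM biotinylated H3K9 peptide and 20 uM SAM added; 2 h RT reaction. Monomethyl-H3K9 product detected by AlphaScreen with anti-H3K9me1 antibody, streptavidin donor and anti-rabbit IgG acceptor beads.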
# JMJD2A Tudor inh = inhibitors of human JMJD2A Tudor domain; 4.4% of 390,000 active; AlphaScreen JMJD2A-Tudor / H3K4me3 peptide binding; AID 504339; Potency, µM (doses to about 114 µM), for inactives: at the top dose activity change, negative = inhibition, hits mostly inhibitors; O75164; further: on the % scale 0 is the no-effect control and ±100 the full control effect; nearly all actives have a fitted effect of over 50% in size
# BAZ2B inh = inhibitors of human BAZ2B bromodomain; Q9UIF8; AlphaScreen BAZ2B-H3K14Ac peptide displacement; Potency, µM (titrated, usually from 114 µM), inactives show at the top dose activity change, negative = inhibition, usual class: inhibitors; 4.4% of 360,000 active; further: on the % scale 0 is the no-effect control and ±100 the full control effect; nearly all actives have a fitted effect of over 60% in size
#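 Inhibition is scored as reduced AlphaScreen emission. The BAZ2B/b-H3(5-23)K14Ac complex (50 nM each) in PBS pH 7.4, 0.01% Tween-20 meets compound (up to 110 uM) for 30 min at RT before bead addition.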
# Starred values were filed as active, the others as inactive; ? = inconclusive; · = not tested or not shown; ! = not active in a repeat; [ ] = another dose, or the depositor's remark. The call rests on the fitted dose curve; in most records, active means well fitted curve in the direction sought with a large enough effect; inconclusive means small, poorly fitted or top-dose-only effect, or another doubt; inactive means no such curve, though single readings can be large; an effect the other way counts as inactive or inconclusive. Potency means the concentration at half of the fitted maximal effect.
SMILES,HP1b binding inh,L3MBTL1 block,Sfp inh,G9a inh,JMJD2A Tudor inh,BAZ2B inh
CNS(=O)(=O)c1ccc(NC(=O)c2ccccn2)cc1,-4%,-1%,-6%,11%[59 µM],13µM*,7%
Cc1ccccc1C(=O)Nc1cccc(OCc2cc(=O)n3c4c(sc3n2)CCCC4)c1,32%,·,·,2%[59 µM],-13%,-24%
O=C(CC1C(=O)NCCN1Cc1ccccc1C(F)(F)F)NC1CCC1 (configuration not stated),27%,·,-7%,·,-7%,-13%
COc1ccccc1Nc1nnc(SCC(=O)Nc2nc(-c3ccc(F)cc3)cs2)s1,44%,4%,2%,·,-14%,-7%
CCN1C(=O)/C(=C\c2cn(-c3ccccc3)nc2-c2cccnc2)SC1=S,18%,-4%,3%,1%,-17%,-11%
COc1ccc(-c2onc(C)c2C)cc1S(=O)(=O)Nc1ccc(OC(F)(F)F)cc1,40%,·,·,-3%[59 µM],-18%,-4%
COc1ccc(NS(=O)(=O)c2ccc(OC)c(OC)c2)cc1OC,18%,-23%,-3%,17%[59 µM],-19%,0%
COc1ccc(CN2CCNC(=O)C2CC(=O)NCCCC2CCCC2)c(C)c1C (configuration not stated),21%,·,1%,?,-31%,?
Cc1ccc(CNC(=O)Nc2ccc(F)cc2)n1C,29%,·,-10%,50µM*,?,-36%
CCOC(=O)CC1=C(C(=O)OCC)C(c2ccc(OC)cc2OC)C(C#N)=C(N)O1 (configuration not stated),14%,-3%,79µM*,56µM*,-27%,-35%
Cc1ccc2c(CN3CCN(C(=O)c4ccc(Br)cc4)CC3)cc(=O)oc2c1,33%,·,·,-5%[59 µM],0%,-16%
COc1ccccc1NC(=O)Cc1nc(CCl)cs1,24%,6%,-5%,6.3µM*,?,56µM*
N#Cc1ccsc1NC(=O)c1ccccn1,9%,-24%,?,?,20µM*,10µM*
Cc1ccc(N/C=C(\C#N)c2ccc(OCCCF)cc2)cc1,6%,·,26%,45µM*,-16%,?
CC(=O)c1ccc(S(=O)(=O)Nc2ccc(N3CCOCC3)cc2)cc1,-19%,·,-1%,28µM*,-27%,-32%
Cc1ccc(C(=O)N2CCN(c3ccc([N+](=O)[O-])cc3-n3cccc3)CC2)cc1,?,·,1%,28µM*,?,?
Cc1cc2c(s1)c(C#N)c(C(=O)NCc1ccccc1F)n2C,·,2%,·,-5%[12.7 µM],·,-3%
COc1ccc(N2CCN(Cc3nc(Cc4cccc(F)c4)no3)C(C)C2)cc1 (configuration not stated),?,-4%,5%,·,50µM*,25µM*
Cc1ccc(C)c(N2CCN(C(=O)c3ccc(Cn4c(=S)[nH]c5ccc(N6CCOCC6)cc5c4=O)cc3)CC2)c1,31%,-5%,4%,40µM*,-11%,?
CCOC(=O)c1[nH]c2ccc(Br)cc2c1NC(=O)CCN1CCCC(C)(C)C1,10%,-16%,-3%,8.9µM*,-4%,-3%
CC1CCN(c2ccc(-c3cccc(NS(=O)(=O)c4ccc(Cl)s4)c3)nn2)CC1,9%[57 µM],·,·,-5%[59 µM],-31%,-17%
Cc1ccccc1-c1noc(-c2ccccc2OCC(=O)Nc2ccccc2[N+](=O)[O-])n1,-11%,·,·,14µM*,20µM*,?
CCOc1ccc(C2CC(c3ccccc3C)n3nc(N)nc3N2)cc1 (configuration not stated),-9%,36%,15%,?,20µM*,-12%
COc1ccc(CNc2ncnc3ccc(-c4ccccc4CN(C)C)cc23)c(OC)c1,·,·,-21%,·,·,·
O=C(O)C1C2C=CC(C2)C1C(=O)Nc1cccc(F)c1 (configuration not stated),32%,15%,9%,-28%[59 µM],1%,-6%
SMILES,HP1b binding inh,L3MBTL1 block,Sfp inh,G9a inh,JMJD2A Tudor inh,BAZ2B inh
Cn1nc(-c2ccc(N3CCCCC3)c(NC(=O)c3ccco3)c2)c2ccccc2c1=O,-12%,-4%,-27%,40µM*,-27%,?
COc1ccc(C(CC(=O)N2CCOCC2)c2c(OC)cc(OC)c3ccc(=O)oc23)cc1 (configuration not stated),18%,·,-7%,-5%[12.7 µM],-3%,-6%
O=C(COc1ccc(Cl)cc1)OCc1cc(=O)n2nc(-c3cccs3)sc2n1,-5%,·,·,13%[59 µM],-29%,-24%
COc1cc(Cl)cc(NC(=O)CCN2CCN(C)CC2)c1,24%,6%,-15%,50µM*,-16%,-6%
COc1cc(NC(=O)c2cc3sccc3n2C)cc(OC)c1,21%,·,50µM*,?,-33%,?
c1cncc(-c2nn3c(Cn4cnc5ccccc54)nnc3s2)c1,?,-2%,-83%,?,89µM*,-8%
Oc1ccc(/C=N/Nc2cc(N3CCCC3)nc(N3CCCC3)n2)cc1,19%,0%,1%,3%,-10%,-1%
CCn1c2ccccc2c2cc(CN3CCN(Cc4ccc(OC)c(OC)c4)CC3)ccc21,?,·,·,?,4.5µM*,45µM*
COc1cccc(C2c3cc4c(cc3OC(N3CCOCC3)C2C)OCO4)c1O (configuration not stated),?,·,·,·,40µM*,·
O=C(NCc1ccco1)Nc1ccc(OC(F)(F)F)cc1,28%,-6%,11%,-2%,-11%,-19%
CCc1ccc(NC(=O)C(C)Sc2nc(-c3ccco3)c(C#N)c(=O)[nH]2)cc1 (configuration not stated),-13%,·,-11%,50µM*,?,?
Nc1nc(NC(=O)CCC(=O)O)nn1-c1ccccc1,19%,·,7%,·,22µM*,50µM*
CCCC(=O)OC1(C(=O)CO)CCC2C3CCC4=CC(=O)CCC4(C)C3C(O)CC21C (configuration not stated),·,·,24%,20%[59 µM],·,·
O=C(CSc1nnc(-c2cccnc2)n1Cc1ccco1)c1ccc2ccccc2c1,-2%,-6%,-29%,50µM*,-33%,0%
Cc1cc(C)n(-c2nc(C)c(C)c(=O)n2CC(=O)Nc2ccc(OC(F)(F)F)cc2)n1,60%,·,·,0%[59 µM],-9%,2%
